Experimental findings from PubChem BioAssay AID1852 (Sanford-Burnham Center for Chemical Genomics, 2009) are described below.

About 1,100 (44%) of roughly 2,500 compounds were called active. So high a share suggests a set chosen from earlier hits. This is one part of the list. Unmarked numbers belong to inactive results.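 Rule for the calls: active = inhibition above 50% at 4 µM in the single-point screen; inactive = inhibition of 50% or less.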

A short description of the experiment: TNF-a-driven NF-kB reporter inhibitors, primary screen, selectivity assay for NOD1/NOD2 signaling inhibitor project, cell-based, HEK293T NF-kB-Luc, luminescence (AID 1852). The note with it: TNF-a induced, 14 h, at 4 µM, active compounds read high.
For orientation: inhibition means the change of the read-out against control, counted positive when it falls. Regarding `Cc1cc(C(=O)CSc2nc3ccccc3c(=O)n2C)c(C)n1CC1CCCO1` (configuration not stated), the inhibition is 65.9% (active).

For `Cc1ccccc1-n1nnnc1Sc1nnnn1-c1ccccc1`, the inhibition is 75.4% (active). Take `COc1ccc(C(=O)N2CCCC(N3CCN(c4ccccc4OC)CC3)C2)c(OC)n1` (configuration not stated): the inhibition is 25%. For `Cc1nn(-c2ccccc2)c(Cl)c1C(=O)N1CCN(c2ncnc3c2cnn3-c2ccccc2)CC1`, the inhibition is 86.6% (active).

On to `CC(C(=O)N1CCN(c2ccccc2F)CC1)c1ccc([N+](=O)[O-])cc1` (configuration not stated), for which the inhibition is -32.5%. The figure for `Cc1cc(C(=O)CCl)c(C)n1CCc1ccccc1` is 47.1%; for `CC(C(=O)Nc1cccc([N+](=O)[O-])c1)N(c1ccccc1)S(C)(=O)=O` (configuration not stated) it is -12.9%. With `O=c1cc(-c2ccccc2Cl)oc2c(NS(=O)(=O)c3cc(Cl)cc(Cl)c3O)ccc(O)c12` the figure was 82.6% (active); with `CC(=O)N1CCc2cc(S(=O)(=O)NCc3ccc(C)cc3)ccc21`, 26.3%; with `O=C(CCc1nnc(-c2ccc(-c3ccccc3)cc2)o1)N1CCCCC1`, -6.8%. `Cc1ccc(/C=C2/SC(=S)N(c3ccc(S(=O)(=O)Nc4nccs4)cc3)C2=O)cc1`: the inhibition is 21%. Turning to `Oc1c(CN2CCN(c3ccccn3)CC2)cc(Cl)c2cccnc12`, the inhibition is 20.4%.

For `O=S1(=O)C=C(Sc2nc3cc(Cl)ccc3o2)c2ccccc21`, the inhibition was 91.1% (active). With `COc1cc([N+](=O)[O-])ccc1-c1ccc(/C=N/NC(=O)c2ccccc2O)o1`, the inhibition is 0.6%. With `CCc1cc(C(=O)N/N=C/c2ccc(O)cc2O)c2ccccc2n1`, the inhibition was 50.7% (active). Turning to `Cc1[nH]n(-c2ccccc2)c(=O)c1/C=N/NC(=O)c1cccc(F)c1`, the inhibition was -0.8%. As to `CC(=O)c1c(C)n(-c2ccccc2)c2ccc(O)cc12`, the inhibition is 68% (active).

For the compound `CCCc1nnc(NC(=O)c2nc(S(=O)(=O)Cc3cccc(C)c3)ncc2Cl)s1`, the inhibition is 61.3% (active). As to `Cc1ccnc(NC(=O)CSc2cc(=O)n(C)c3ccccc23)c1`, the inhibition was 86.3% (active). The figure for `Cn1nccc1C(=O)N/N=C/c1c(O)ccc2ccccc12` is 66.6% (active); for `COc1cc(OC)nc(-n2ncc(Br)c(Br)c2=O)n1` it is 105% (active). With `Cc1ccccc1Cn1c(C)nc2ccccc21`, the inhibition was 32%. With `COc1ccc(/C=N/NC(=O)c2ccc(Br)o2)cc1Cn1cc([N+](=O)[O-])cn1` the figure was -16%.

For the compound `O=c1oc2ccc(Br)cc2cc1S(=O)(=O)c1ccc(F)cc1`, the inhibition is 68% (active). `Cc1nc([N+](=O)[O-])c(Br)n1Cc1ccccc1`: the inhibition was 22.9%.

For `C/C(=N\NC(=O)c1cc(C2CC2)nc2ccccc12)c1ccc(O)cc1O`, the inhibition was 66.6% (active). Consider `O=C1/C(=C\c2cccnc2)CN(Cc2ccccc2)C/C1=C\c1cccnc1`, for which the inhibition is 107% (active). On to `O=C(Nc1ccccc1C(=O)O)c1cc(S(=O)(=O)Nc2cccc(F)c2)ccc1Cl`, for which the inhibition is 58.9% (active).

With `O=CN1CCN(c2c([N+](=O)[O-])c(=O)oc3ccccc23)CC1`, the inhibition is -17%.

`COc1cc(NC(=O)c2cccs2)c(C(=O)OCC(=O)c2cc(C)n(-c3ccccc3)c2C)cc1OC`: the inhibition was 41.1%. As to `COc1ccc(CCNc2ncnc3sc(C)cc23)cc1OC`, the inhibition is 58.6% (active). Regarding `Cc1ccc(C)c(S(=O)(=O)/N=C2\C=C(NS(=O)(=O)c3ccccc3)C(=O)c3ccccc32)c1`, the inhibition was 102% (active).

Regarding `Cc1cc(OCC(=O)Nc2ccncc2)cc(C)c1Br`, the inhibition was 34.4%. The figure for `C/C(=N\NC(=O)c1cc2ccccc2cc1O)c1ccccn1` is -5.1%. With `COc1ccc(NC(=O)c2ccc(-c3ccccc3)cc2)cc1NS(=O)(=O)c1ccc(F)cc1`, the inhibition was 59.9% (active).

Consider `CC(/C=C1\SC(=S)N(c2ccc(C(=O)O)cc2)C1=O)=C\c1ccccc1`, for which the inhibition is 3.6%. With `COc1ccc2c(c1)c(=O)oc1c(C)c(OCc3ccc(C(=O)O)cc3)ccc12`, the inhibition is 34.1%. As for `CN(Cc1ccccc1)C(=S)NC(=O)c1ccc(-c2ccccc2)cc1`, the inhibition was 105% (active). For the compound `Oc1nc(Nc2cccc(Cl)c2)sc1/C=C1\C=Nc2ccccc21`, the inhibition was -12.4%. The figure for `Cc1ccc(CNc2ncnc(N)c2[N+](=O)[O-])cc1` is 36.2%; for `O=C(COC(=O)/C=C/C(=O)OCC(=O)Nc1ccccc1F)Nc1ccccc1F` it is 33.2%. On to `O=C(NCC1CCN(Cc2ccc(Cl)cc2)CC1)C1CCCN(c2ncnc3c2nc2n3CCCCC2)C1` (configuration not stated), for which the inhibition was 57.9% (active). Turning to `COc1ccc(NC(=O)/C(C#N)=C/c2cc(C)n(-c3ccc(N4CCOCC4)c([N+](=O)[O-])c3)c2C)cc1`, the inhibition was 15%. With `COc1cc(/C=N/NC(=O)c2cc(-c3ccc4c(c3)OCO4)n[nH]2)ccc1O`, the inhibition was 55.4% (active). The figure for `COc1ccc(C)cc1NC(=O)c1sc2ncnc(N3CCN(c4ccccn4)CC3)c2c1C` is -10%; for `CCOC(=O)c1ccc(NC(=O)C2CCCN(S(=O)(=O)c3ccc(F)cc3)C2)cc1` (configuration not stated) it is -6.1%; for `C=CCn1c(O)c(N=NC(=S)Nc2ccccc2F)c2ccccc21` it is 100% (active). Take `COC(=O)c1ccccc1NC(=O)C1CCCN(S(=O)(=O)c2ccc(F)cc2)C1` (configuration not stated): the inhibition is 21.7%. As to `O=c1c2ccccc2nc(/C=C/c2ccc([N+](=O)[O-])o2)n1CCCO`, the inhibition was 98.8% (active). As for `COc1ccc2sc3c(=O)[nH]c4ccccc4c3c2c1`, the inhibition is 54.1% (active). Regarding `CC1=C(C(=O)OCc2ccc3c(c2)OCO3)C(c2ccc(O)c([N+](=O)[O-])c2)NC(=O)N1` (configuration not stated), the inhibition is 58% (active). For `CCOC(=O)N1CCN(C(=O)c2ccc(Cn3c(=S)[nH]c4cc5c(cc4c3=O)OCO5)cc2)CC1`, the inhibition is 55.2% (active). For the compound `Cc1ccccc1C(=O)N1CCN(c2ccc(NC(=O)c3ccc4c(c3)OCCO4)cc2)CC1`, the inhibition was -3.1%.

Consider `O=S(=O)(Nc1cccc2cccnc12)c1ccccc1`, for which the inhibition was -4%. Turning to `CCc1nnc(NC(=O)c2ccc(Cl)c(S(=O)(=O)N3CCc4ccccc43)c2)s1`, the inhibition is 53.5% (active). For `O=C(OCn1ncc(Cl)c(Cl)c1=O)c1cccc(C(F)(F)F)c1`, the inhibition was 43%. `Cc1[nH]n(-c2nc(-c3ccc(Cl)cc3)cs2)c(=O)c1N=Nc1ccc(O)cc1`: the inhibition is 48.4%. The figure for `Cn1cc([N+](=O)[O-])c(C(=O)Nc2nc(-c3ccc(Cl)cc3)cs2)n1` is 43.8%; for `C=CCNC(=S)N/N=C(\C)c1ccccn1` it is 111% (active).

For `O=C(Nc1nc(-c2ccccc2)cs1)C1CCCN(S(=O)(=O)c2ccccc2)C1` (configuration not stated), the inhibition is 87.9% (active). Take `Cc1ccc(S(=O)(=O)c2cc3cc(Br)ccc3oc2=O)cc1`: the inhibition was 58.4% (active).

Regarding `CSc1ncc(C(=O)Nc2cccc(S(N)(=O)=O)c2)n1-c1ccccc1`, the inhibition is 8.6%. For `O=C(CCl)Nc1cn(-c2ccccc2)nc1-c1ccccc1`, the inhibition is -13.7%. With `Cc1ccc(C(=O)O/N=C(\N)c2ccccn2)c(C)c1`, the inhibition is 61.4% (active). With `O=C(Nc1nccs1)c1sc2cc(Cl)ccc2c1Cl` the figure was 103% (active). The figure for `Cn1c2ccccc2c(=O)c2c(=O)n(C3CCCCC3)c(-c3cccs3)nc21` is 23.4%; for `O=C(CN1CCCC1)N/N=C/c1c(O)ccc2ccccc12` it is 87.6% (active). The figure for `O=C(c1cc(COc2c(F)cccc2F)on1)N1CCC(c2ccncc2)CC1` is 41.3%; for `COc1ccccc1-c1nnc(Nc2nc3c(OC)cccc3s2)o1` it is 27.9%; for `Cc1ccc(NC(=O)CSc2ncnc3ccccc23)cc1S(=O)(=O)N1CCCCC1` it is 57.7% (active). Consider `CCOC(=O)N1CCN(C(=O)c2ccc(Oc3ccc([N+](=O)[O-])cc3)cc2)CC1`, for which the inhibition was -11.6%. With `Cc1ccc(NS(=O)(=O)c2sc3ccc(Cl)cc3c2C)cc1` the figure was 9.4%. Regarding `Cc1cc(C(=O)CN2C(=O)c3ccccc3S2(=O)=O)c(C)n1CC1CCCO1` (configuration not stated), the inhibition was 96.8% (active). Consider `Cc1ccc(-n2[nH]c(C)c(/C=N/Nc3ccc([N+](=O)[O-])cc3[N+](=O)[O-])c2=O)cc1C`, for which the inhibition was 83.2% (active). The figure for `COc1ccccc1/C=C1\S/C(=N/NC(=O)c2cccc(Br)c2)NC1=O` is -30.6%; for `Cc1ccc(/C=C2/SC(=S)N(CCCC(=O)Nc3ccc(O)cc3)C2=O)cc1` it is -26%; for `COc1cc(OC)c(OC)cc1/C=C1\CCC/C(=C\c2cc(OC)c(OC)cc2OC)C1=O` it is 41.8%. On to `N#Cc1c(-c2ccccc2)nc(SCc2cccc(C(F)(F)F)c2)[nH]c1=O`, for which the inhibition was -14.5%.

Turning to `CCOc1cc(/C=C2\CN(C)C/C(=C\c3ccc(O)c(OCC)c3)C2=O)ccc1O`, the inhibition is 65.5% (active).

Consider `C[n+]1c2n(c3ccccc31)N=C(c1cc(C(C)(C)C)c(O)c(C(C)(C)C)c1)CS2`, for which the inhibition is 82.3% (active). Turning to `O=c1c2ccccc2nc(/C=C/c2cc(Br)ccc2O)n1CCCO`, the inhibition is 59% (active). As for `CC[n+]1c(C=C2C=C(C)OC(C)=C2)sc2ccccc21`, the inhibition is 57.8% (active). Turning to `CCOC(=O)CSc1n[nH]c(NC(=O)CC)n1`, the inhibition is -7.7%. Regarding `CCCCCCCCn1c2c(c(=N)c3c1CCC3)CCCC2`, the inhibition was 79.5% (active). With `C#Cc1ccc([C@@H]2C=C(C(=O)N3CCN(Cc4ccccc4)CC3)O[C@H](OCCCCO)C2)cc1` the figure was 61.3% (active); with `CN(C)S(=O)(=O)c1ccc(C(=O)Nc2nc(-c3cc4ccccc4o3)cs2)cc1`, 36.3%; with `COc1ccc(-c2cncnc2-c2ccc(OC)cc2O)cc1`, 79.8% (active). Turning to `CCOc1ccc(/C=N/NC(=O)C(O)c2ccccc2)c(O)c1` (configuration not stated), the inhibition is 45.4%. As to `CCN1C(=O)/C(=C/c2nc3ccccc3c(=O)n2-c2ccccc2)c2ccccc21`, the inhibition is 40.6%. Consider `Cc1c(O)ccc2c(-c3ccccc3)cc(=O)oc12`, for which the inhibition is 30.3%.

For the compound `CC(C)Cc1ccc(C(C)C(=O)Nc2cccnc2)cc1` (configuration not stated), the inhibition is 22.5%. Consider `Cc1cc(C)c(S(=O)(=O)/N=C2/C=C(Sc3ncn[nH]3)C(=O)c3ccccc32)cc1C`, for which the inhibition is 75.1% (active).
